Compound activity deposited in PubChem BioAssay by several laboratories.
Most compounds without a hit are left out; they make up all but 2.6% or so of the library.
Jurkat NFkB inh – inhibitors of the PMA/ionomycin-induced NF-kB reporter in Jurkat cells; PMA/ionomycin-induced NF-kB luciferase reporter, luminescence; inhibition, % at 4 µM; hit rate 0.53% among 330,000; AID 435003; in the data active = inhibition above about 50%
Cardio protect – myocardial damage modulation in H9c2 cells | H9c2 cardiomyocytes, H2O2 injury protection, ATPLite, 2 h | protection from H2O2 cell death, % at 20 µM | hit rate 0.63% among 360,000 | AID 588492;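 active = compounds giving at least 50% protection of heart cells from peroxide-induced death in the single-dose screen, raw or plate-pattern-corrected value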
H9c2 TAG inh – triacylglycerol accumulation inhibition. H9c2 cells, Nile Red lipid (TAG) fluorescence; cells loaded with 200 µM oleic acid. inhibition, % at 12.5 µM. hit rate 0.66% among 230,000;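 active = pattern-corrected inhibition of lipid staining of at least 50% with the nuclear-stain viability signal not falling by more than 50%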
NR2F2 inh – inhibitors of human COUP-TFII (NR2F2) | inhibition, % at 8.6 µM | hit rate 0.7% among 370,000 | P24468 | HEK293T NGFI-A luciferase reporter, luminescence;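 active = inhibition above a per-plate cutoff, mean inhibition of test wells between control levels plus 3 SD, cut at about 38% in these data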;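 note: cells cotransfected with COUP-TFII expression vector driving the NGFI-A reporter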
Target sequence (P24468 whole entry, looked up): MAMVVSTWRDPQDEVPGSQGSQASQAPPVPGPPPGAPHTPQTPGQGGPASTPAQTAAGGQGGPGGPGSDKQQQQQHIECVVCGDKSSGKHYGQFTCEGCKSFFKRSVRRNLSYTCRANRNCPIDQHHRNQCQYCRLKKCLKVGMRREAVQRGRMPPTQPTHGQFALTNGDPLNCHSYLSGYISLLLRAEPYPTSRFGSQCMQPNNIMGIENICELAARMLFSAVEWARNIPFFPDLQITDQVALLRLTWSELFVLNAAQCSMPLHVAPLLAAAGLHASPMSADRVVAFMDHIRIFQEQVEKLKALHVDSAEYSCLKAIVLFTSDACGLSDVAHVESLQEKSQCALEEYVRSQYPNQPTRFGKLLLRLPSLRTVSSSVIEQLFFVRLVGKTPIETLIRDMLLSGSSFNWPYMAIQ
Gli-Sufu antag – blocks Gli-Sufu signaling in a luciferase reporter. Sufu-KO-LIGHT fibroblasts, Gli luciferase reporter luminescence. hit rate 0.74% among 340,000. inhibition, % at 5 µM. AID 588413;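 active = inhibition above about 55%, limit read from the data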
697 NFkB inh – lowers PMA/ionomycin-induced NF-kB signal in 697 B cells | 697 B-cell NF-kB luciferase reporter, 16 h | inhibition, % at 4 µM | hit rate 0.33% among 330,000 | AID 435022; in the data active = inhibition above about 35%
VP16 Luc counter – VP16 inhibition counter-screen for COUP-TFII; shares compounds with NR2F2 inh; HEK293 Gal4-VP16 luciferase reporter, luminescence; inhibition, % at 8.5 µM; hit rate 25% among 2,500; in the data active = inhibition above about 13%
COUP-TFII conf – confirmation of human COUP-TFII (NR2F2) inhibitors | shares compounds with NR2F2 inh | HEK293 NGFI-A luciferase reporter, luminescence | inhibition, % at 8.5 µM | hit rate 45% among 2,500 | AID 687008;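 active = mean inhibition over three repeats above a set limit taken from the earlier primary screen, cut at about 38% in these data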
Hits are given with their value; - = inactive; . = no result shown.

SMILES	Jurkat NFkB inh	Cardio protect	H9c2 TAG inh	NR2F2 inh	Gli-Sufu antag	697 NFkB inh	VP16 Luc counter	COUP-TFII conf
C=CCN1C(=O)S/C(=C/c2ccc(Sc3nc4ccccc4[nH]3)o2)C1=O	-	-	.	46	-	-	-	-
O=C(OCCN1C(=O)c2cccc3c(N4CCOCC4)ccc(c23)C1=O)c1ccccc1Cl	.	-	-	66	-	.	-	-
O=C(NC1CCN(Cc2ccccc2)CC1)c1cccc(S(=O)(=O)Nc2ccc(SC(F)F)cc2)c1	-	-	-	-	-	-	.	.
COc1ccc2nc(NC(=O)C3CCCN(S(=O)(=O)c4cccs4)C3)sc2c1 (stereo not drawn)	-	-	-	-	-	-	.	.
C=C1CC2(OC1=O)c1ccccc1CCc1ccccc12	.	-	-	39.5	-	.	16.9	-
CS(=O)(=O)N(CC(=O)N1CCN(c2cccc(Cl)c2)CC1)C1CCCCC1	-	-	-	-	-	-	.	.
O=c1c2ccccc2n(Cc2ccno2)n1[C@@H](Cc1ccccc1)Cn1cc(C2CCCC2)nn1	.	.	.	-	.	.	.	.
COc1cccc(OCCn2cc(/C=N/NC(=O)c3ccncc3)c3ccccc32)c1	-	-	.	-	-	-	.	.
CCOC(=O)N=Nc1c(O)n(CC(=O)OC)c2ccccc12	-	-	-	-	-	-	.	.
CSCCC(NC(=O)c1ccco1)C(=O)N1CCCCCCC1 (stereo not drawn)	-	-	-	-	-	-	.	.
Cc1ccccc1NN=Nc1nc2c([nH]1)c(=O)n(C)c(=O)n2C	.	-	.	-	-	.	.	.
COC(=O)c1cc(OC)c(OC)cc1NC(=O)CCc1ccc(C)o1	-	-	-	-	-	-	.	.
CCOc1cc(C(=S)N2CCOCC2)ccc1OS(=O)(=O)c1ccc(NC(C)=O)cc1	-	-	.	47.8	-	-	-	-
c1ccc(Nc2nc(NCc3ccco3)c3ccccc3n2)cc1	-	-	-	53.4	56.2	-	-	-
COC(=O)C[C@@H]1C[C@H]2c3cc(NC(=O)Nc4ccccc4F)ccc3O[C@H]2[C@@H](CO)O1	.	.	.	-	.	.	.	.
CCOC(=O)C1CCN(S(=O)(=O)c2ccc3c(c2)N(C(C)=O)CC(C)S3)CC1 (stereo not drawn)	-	-	.	49	-	-	-	-
S=C(NN=C(c1ccccc1)c1ccccn1)N(Cc1ccccn1)Cc1ccccn1	.	-	62	54	69	.	-	45
O=[N+]([O-])c1cccc(N/N=C/c2cc([N+](=O)[O-])ccc2O)c1	-	-	.	-	-	-	.	.
COC(=O)[C@]12C[C@H](CC(=O)NCc3cccs3)C(=O)N(CCC3=CCCCC3)C1=C[C@H](C(C)C)O[C@@H]2C1CC1	.	.	.	-	.	.	.	.
Cc1ccc(Cl)cc1N1CCN(C(=O)COc2ccc(S(=O)(=O)NC(C)C)cc2)CC1	-	-	-	38.3	-	-	-	39.3
OC(c1ccc(-c2ccccc2)cc1)c1ncc(-c2ccccc2)[nH]1 (stereo not drawn)	.	-	-	57	.	.	-	-
COc1ccc(C(=O)C2CCN(C(=S)NCCc3ccc(OC)c(OC)c3)CC2)cc1	-	-	-	44.0	-	-	-	-
O=C(NCc1cccnc1)C1CCC(c2ccc(Cl)cc2)CC1 (stereo not drawn)	-	-	-	41	-	-	-	55
CC(=O)c1ccc(N2CCN(C(=S)Nc3ccc(Oc4ccccc4)cc3)CC2)cc1	-	-	-	69	-	-	-	56
N#CCC[C@@H]1CC[C@]2(CCCN(C(=O)c3ccco3)C2)O1	.	.	.	-	.	.	.	.
SMILES	Jurkat NFkB inh	Cardio protect	H9c2 TAG inh	NR2F2 inh	Gli-Sufu antag	697 NFkB inh	VP16 Luc counter	COUP-TFII conf
Cc1cc(C(=O)NCC2COc3ccccc3O2)c2ccccc2n1 (stereo not drawn)	-	-	-	38	-	-	-	-
Clc1ccc([C@H]2OC[C@@]3(CNCCc4c[nH]c5ccccc45)CS[C@H](c4ccc(Cl)cc4)N23)cc1	.	.	.	-	.	.	.	.
CC(C)(C)n1ncc2c(=O)n(CC(=O)OCc3ccccc3)cnc21	-	-	-	61	-	-	59	80
COC(=O)CNc1cc(S(=O)(=O)N2CCCCC2)ccc1Oc1ccc(C(=O)OC)cc1	-	-	.	-	-	-	.	.
COc1ccccc1S(=O)(=O)N(C)C[C@H]1Oc2cc(Br)ccc2S(=O)(=O)N([C@H](C)CO)C[C@H]1C	.	.	.	-	.	.	.	.
CCCCOCCCNC(=O)C[C@@H]1C(=O)N(Cc2ccc(OC)cc2)/C2=C/CCCCC[C@@]21C(=O)OCC	.	.	.	-	.	.	.	.
O=C(Nc1nc2cc3c(cc2s1)OCO3)C1=COCCO1	-	-	-	54	-	-	-	-
CCOC(=O)Cc1csc(NC(=O)/C=C/c2ccc(Cl)cc2)n1	-	-	-	44.2	-	-	-	-
c1ccc2c(c1)Nc1ccncc1S2	-	-	-	38	-	-	-	-
CN(C)C=Nc1ccc(Cn2cnc3nc4ccc(Cl)cc4cc3c2=O)cc1	.	.	.	-	.	.	.	.
O=C(Nc1cc(=O)c2ccccc2o1)N1CCOCC1	-	-	.	-	-	-	.	.
